Assay outcomes as filed in PubChem BioAssay.
TEAD-YAP inh = TEAD-YAP interaction inhibition; HEK-TIYL cells, TEAD-Gal4/YAP UAS-luciferase luminescence; inhibition, % at 9.12 µM; 1.4% of 640,000 active; AID 1259422; in the data active means inhibition above about 32%;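 further: 0% = median of test compound wells and 100% = reference inhibitor wells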
MITF inh = blocks human microphthalmia-associated transcription factor | AlphaScreen MITF homodimerization, bead proximity signal | inhibition, % at 2.6 µM | 0.91% of 650,000 active; in the data active means inhibition above about 50%;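 further: 0% = vehicle wells with protein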
Target sequence (O75030 whole entry, looked up): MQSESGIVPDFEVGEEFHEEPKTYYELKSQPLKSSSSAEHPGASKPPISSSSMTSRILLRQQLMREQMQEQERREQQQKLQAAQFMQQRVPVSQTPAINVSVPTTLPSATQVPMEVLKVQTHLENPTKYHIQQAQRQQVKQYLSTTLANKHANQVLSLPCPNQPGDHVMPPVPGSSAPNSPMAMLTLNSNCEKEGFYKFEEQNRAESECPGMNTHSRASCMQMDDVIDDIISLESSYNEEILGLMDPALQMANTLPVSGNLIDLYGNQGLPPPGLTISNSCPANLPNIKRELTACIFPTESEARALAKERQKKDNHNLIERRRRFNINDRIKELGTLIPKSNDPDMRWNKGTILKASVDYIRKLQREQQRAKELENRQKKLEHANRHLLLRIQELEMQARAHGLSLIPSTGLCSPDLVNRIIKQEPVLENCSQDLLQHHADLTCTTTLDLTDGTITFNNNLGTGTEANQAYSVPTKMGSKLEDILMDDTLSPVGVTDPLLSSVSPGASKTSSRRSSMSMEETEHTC
FBW7 act = activators of human E3 ligase FBW7 | AlphaScreen FBW7–phospho-cyclin E peptide binding, activator screen | normalized activity (activation), % at 26.1 µM | 0.13% of 650,000 active; in the data active means normalized activity above about 1.9%;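 further: purified mutant Fbw7 with reduced substrate affinity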
GPR151 activ = activates the human receptor GPR151; Q8TDV0; PathHunter beta-arrestin GPR151 cells, luminescence; AID 1508602; 1% of 650,000 active; activation, % at 11.2 µM; in the data active means activation above about 4.9%;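 further: 0% = median of compound wells and 100% = cells with positive control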
MITF inh conf = human MITF inhibition, confirmation. shares compounds with MITF inh. AlphaScreen MITF homodimerization, biotin/His-MITF beads. inhibition, % at 2.6 µM. 16% of 4,700 active. AID 1259372;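 active means inhibition above a cutoff derived from the DMSO control wells, cut at about 28% in these data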;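 further: 0% = MITF dimer wells with DMSO only; inhibitors lower the bead chemiluminescence by keeping MITF from dimerizing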
AlphaScreen intf2 = counter-screen: compounds optically interfering with AlphaScreen | shares compounds with MITF inh | LysRS AlphaScreen counterscreen, signal interference, triplicate | inhibition, % at 2.6 µM | 7.6% of 4,700 active;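 active means inhibition above a cutoff derived from the DMSO control wells, cut at about 30% in these data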
The depositor's hits bear a star; . = no result shown; ! = not confirmed by another sample. Rows were chosen to be rich in hits. Some 3.5% of all compounds tested hit in one or more screens of this group.

SMILES | TEAD-YAP inh | MITF inh | FBW7 act | GPR151 activ | MITF inh conf | AlphaScreen intf2
Cc1cc(NC2CCCCC2)nc(-c2ccccc2O)n1 | -3 | 79* | 1 | -1 | -16 | -8
Cc1ccc(C2/C(=C(/O)c3ccc(F)cc3)C(=O)C(=O)N2CCCN2CCOCC2)o1 (stereo not drawn) | -3 | 1 | 0 | 2 | . | .
Clc1ccc(-n2ncc3c(NC(c4ccccc4)c4ccccc4)ncnc32)cc1 | -3 | 1 | 0 | 2 | . | .
O=S(=O)(c1ccccc1)N1CCN(Cc2cccc(Cl)c2)CC1 | 2 | 64* | 0 | 0 | 8 | 19
Clc1cc(Br)ccc1OCCCCn1ccnc1 | -8 | 74* | 0 | 0 | 2 | 6
O=c1c(Nc2ccc(Cl)cc2)c(-c2ccccc2)c1=O | -2 | 9 | 0 | 0 | . | .
CC1(C)C2CCC1(C)C(NCC(O)COCc1ccc(Cl)cc1)C2 (stereo not drawn) | -3 | 34 | 0 | -2 | . | .
Cc1cc(C)cc(-n2c(SCC(=O)Nc3nccs3)nnc2-c2cccnc2)c1 | -13 | 58* | 0 | 1 | 2 | 15
COC(=O)CN1C(=O)S/C(=C/C=C/c2ccccc2[N+](=O)[O-])C1=O | 4 | 17 | 0 | -1 | . | .
Cc1ccc(C(=O)N/C(=C\c2ccco2)C(=O)NCCN2CCCCC2)cc1C | -5 | 58* | 1 | -1 | 0 | -8
O=C(NCCc1ccccc1)C1CCN(Cc2cccnc2)CC1 | 2 | 51* | 0 | 3 | 8 | 21
CSc1ccccc1C(=O)NCc1ccc2c(c1)OCO2 | -1 | 3 | 0 | 0 | . | .
NC(=O)NC(=O)CSc1nnc(Nc2ccc(Oc3ccccc3)cc2)s1 | 5 | 6 | 0 | 3 | . | .
O=C(O)CCC(C(=O)O)N1C(=O)/C(=C/c2ccccc2)SC1=S (stereo not drawn) | 6 | 3 | 0 | -2 | . | .
CCCNC(=O)c1cnc(NC2CCN(Cc3ccccc3)CC2)s1 | 2 | 74* | 0 | -1 | -5 | 9
O=C(CCCC(=O)Nc1ccc(Br)cc1)N/N=C/c1ccc(Cl)cc1 | 8 | 0 | 0 | 1 | . | .
O=C(Cc1cccs1)N1CCN(c2ccc(-c3ccccn3)nn2)CC1 | -11 | 68* | -1 | -1 | 51* | 100*
CC1(C)CC(=O)C2=C(C1)N(c1ccccc1)C(N)=C(C#N)C2c1ccc(Br)cc1 (stereo not drawn) | -1 | -2 | 0 | -2 | . | .
Cc1cccc(NC(=O)c2cnn3c2NC(c2ccco2)CC3C(F)(F)F)c1 (stereo not drawn) | -27 | 6 | 0 | 0 | . | .
COc1ccc(CN2CCC(N3CCN(c4ccccc4)CC3)CC2)c(OC)c1 | 18 | 60* | 0 | -1 | -9 | -1
CCOC(=O)C1CCN(C(=O)COc2ccc(C)cc2)CC1 | 10 | 16 | 0 | 0 | . | .
COc1ccccc1CN1CCN(Cc2cccnc2)CC1 | -3 | 84* | 0 | 1 | 10 | 18
Cc1ccc(C(=O)/C=C/Nc2cccc(Cl)c2C)o1 | -13 | 10 | 0 | 0 | . | .
O=[N+]([O-])c1ccc(N2CCN(c3ncnc4c3c(-c3ccccc3)cn4-c3ccc(Cl)cc3)CC2)cc1 | 2 | 6 | 0 | 0 | . | .
CN(C)CCOc1ccccc1-c1ccccc1 | 3 | 61* | 0 | 1 | -1 | 14
SMILES | TEAD-YAP inh | MITF inh | FBW7 act | GPR151 activ | MITF inh conf | AlphaScreen intf2
O=C(C1CCCC1)N1CCC(n2nnc3ccccc3c2=O)CC1 | 1 | 1 | 0 | -1 | . | .
CCN(CC(=O)Nc1ccc(C(C)=O)cc1)CC(=O)Nc1ccc2c(c1)OCCO2 | -1 | 80* | 0 | 0 | 9 | 12
O=S(=O)(c1ccccc1)N1CCN(CC2CC=CCC2)CC1 (stereo not drawn) | 2 | 52* | 0 | 0 | -1 | 1
CC(=O)c1cc2c(cc1NS(=O)(=O)c1ccccc1)OCO2 | -3 | 5 | 0 | -1 | . | .
C=CCc1cc(Cl)ccc1OCCNCCO | 14 | 52* | 0 | -1 | 5 | -9
Cc1cccc(NC(=O)c2ccc(COc3ccccc3Br)cc2)n1 | 1 | 70* | 0 | -1 | -5 | -5
CCOc1cccc(OCCOCCNC(C)(C)C)c1 | 3 | 67* | 0 | -1 | 2 | 4
Brc1cccc(CN2CCN(Cc3ccco3)CC2)c1 | -3 | 81* | 0 | 2 | 27 | 22
O=C(Nc1nn[nH]n1)C12CC3CC(C1)CC(c1ccccc1)(C3)C2 | 8 | 53* | 1 | -2 | 10 | 18
Cc1ccc(C(C)C)c(OCC#CCN2CCOCC2)c1 | -10 | 55* | 0 | -1 | 4 | 14
CC(=O)N1CCc2c(sc(NC(=O)CSc3ccccc3)c2C(N)=O)C1 | -5 | 13 | 0 | 4 | . | .
Cc1cc(NC(=O)CSc2nc(CC(C)C)nc3c2c(=O)n(C)c(=O)n3C)no1 | -1 | 5 | 0 | 0 | . | .
CCOC(=O)CCCC/C(=N\O)c1[nH]c(=O)[nH]c1C | -7 | 99* | -1 | 0 | 97* | 65*
CC(C)(C)NC(=O)c1cc(-c2ccco2)[nH]n1 | 0 | 7 | 0 | -2 | . | .
COc1cc([N+](=O)[O-])ccc1NC(=O)c1cc2c(=O)n3cccc(C)c3nc2s1 | 1 | -7 | 0 | 2 | . | .
COc1ccc(CN2CCN(Cc3ccc(C(F)(F)F)cc3)CC2)cc1OC | 14 | 24 | 0 | -2 | . | .
CCCc1nnc(NC(=O)CN2C(=O)C3C4C=CC(C4)C3C2=O)s1 (stereo not drawn) | -8 | 58* | 0 | 2 | -6 | -10
O=c1c2cc(Cl)ccc2[nH]c(=S)n1C1CCCCC1 | 2 | 8 | 0 | 1 | . | .
COc1ccc(Cl)cc1C(=O)NNC(=O)COc1ccc2c(C)cc(=O)oc2c1 | -2 | 64* | 0 | 2 | -10 | -3
CC(=O)Nc1cc(CNCc2ccccc2Cl)cc(C(=O)N2CCN(C)CC2)c1 | -9 | 12 | 0 | 0 | . | .
C=CCOc1c(Cl)cc(/C=c2\sc3n(c2=O)C(c2ccc(OCC)cc2)C(C(=O)OCC)=C(C)N=3)cc1Cl (stereo not drawn) | -1 | 7 | 0 | 0 | . | .
O=C(c1ccc2c(=O)n(Cc3ccccc3)c(SCc3cccc([N+](=O)[O-])c3)nc2c1)N1CCOCC1 | -1 | -3 | 0 | 0 | . | .
COc1cc(Nc2nc(NCCCN3CCCC3=O)nc3c2ncn3-c2ccsc2)cc(OC)c1OC | 14 | 8 | 0 | -2 | . | .
COc1cc(CN2CCN(Cc3ccccc3Br)CC2)c([N+](=O)[O-])cc1OC | -3 | 71* | 1 | 1 | 22 | 0
COc1ccc(-c2noc(N3CCCC(C(=O)N4CCCc5ccccc54)C3)n2)cc1 (stereo not drawn) | 17 | 0 | 0 | 4 | . | .
